Results published in PubChem BioAssay (NCATS).
Results filed as inconclusive are left out. Unmarked numbers belong to inactive results. Calls of active or inactive are those of the source. Calls come from the whole dose curve; as a rule, active = well fitted inhibition curve with a large enough effect; inconclusive = small, poorly fitted or top-dose-only effect; inactive = no such curve, though single readings can be large or run the other way.

These compounds were tested against Chromobox protein homolog 1 (Homo sapiens) (UniProt P83916) (assay: qHTS Validation Assay for Inhibitors of HP1-beta Chromodomain Interactions with Methylated Histone Tails (AID 488953; note: nearly all actives have a fitted effect of over 50% in size)). Conditions: HP1-beta chromodomain / methylated histone peptide binding assay; series mostly up to 114 µM; activity change, negative = inhibition: at the top concentration.
Sequence of Chromobox protein homolog 1 (Homo sapiens) (P83916 whole entry, looked up): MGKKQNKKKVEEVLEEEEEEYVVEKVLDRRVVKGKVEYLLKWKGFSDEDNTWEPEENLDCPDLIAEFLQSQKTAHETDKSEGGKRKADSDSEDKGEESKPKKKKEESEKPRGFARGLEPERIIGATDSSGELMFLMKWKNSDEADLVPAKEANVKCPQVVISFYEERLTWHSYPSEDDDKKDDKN
From the text: As our understanding of epigenetics expands, it is becoming clear that players in this field are potential targets for drug development. This area of epigenetic therapy has established applications for the treatment of cancer and neurological diseases. We have been involved in this field for a number of years and have performed high-throughput screens to identify the first small molecule inhibitors of protein methyltransferases. These methyltransferases target multiple substrates, and thus regulate many arms of an epigenetic pathway. The methylation of different substrates often generates docking sites for effector proteins that harbor binding domains (chromo, tudor, PHD, MBT and ANK repeats).
It has been proposed that the binding sites generated for different proteins by these post-translational modifcations mediate downstream effects on chromatin. Consistent with this theory, di- and tri-methylation of histone H3K9 facilitates the binding of heterochromatin protein HP1. The HP1 protein harbors a chromodomain that is responsible for the methyl-dependent interaction between HP1 and lysine 9 of histone H3. HP1 was first described in flies as a heterochromatin associated protein that can regulate gene silencing. It harbors a chromodomain that binds H3K9me3. In addition, it harbors a chromoshadow domain that interacts with a large number of proteins that are involved in heterochromatin formation and gene repression. There are three highly related HP1 isoforms. All three variants are associated with pericentric heterochromatin and it is not clear whether they have specific or redundant functions. MPP8 is also involved in the repression of gene in euchromatic regions (unpublished data) and like HP1 its chromodomain binds H3K9me3. MPP8 harbors an ankyrin repeat region that is likely involved in binding and recruiting interacting proteins with transcriptional repressive function, much like the chromoshadow domain of HP1 does.
We hypothesize that by inhibiting specific protein-protein interactions we will be able to develop compounds that block a single arm of an epigenetic pathway. The specificity attained by blocking a single protein-protein interaction will be far greater than that attained by blocking the enzyme that regulates one of many interactions.
Low-affinity protein-protein interactions (Kd in the single- to double-digit micromolar range) such as those discussed here have been very difficult to assay by traditional techniques such as fluorescence polarization or fluorescence resonance energy transfer. We have developed a sensitive chemiluminescence-based assay (Quinn, et al. 2009), which serves as the starting point for this project.
The following is a validation assay to identify lead compounds that can block methyl-dependent protein-protein interactions (specifically HP1-beta), which can be used as probes to analyze these methyl-driven interactions and perhaps even developed into targeted epigenetic therapies.
Assay Provider: Mark T. Bedford, MD Anderson
Screening Center PI: Austin, C.P.
Screening Center: NIH Chemical Genomics Center [NCGC]
To each well, 2 uL of HP1-beta protein (final 50 nM) and 1 uL biotinylated histone peptide trimethylated at Lys9 [b-H3(1-18)K9me3] (final 50 nM) was added in 1x PBS buffer, pH 7.4, containing 0.01% Tween-20 using a nanoliter dispenser. Formation of a protein-peptide complex proceeded at room temperature for 30 min. A Kalypsys pin-tool was employed to transfer 23 nL of library compound solution in DMSO to each well. Aurintricarboxylic acid (ATA) was used as an intraplate control with a 12-point titration in duplicate. Following a 30 min incubation of the protein-peptide complex with compounds at room temperature, a mixture of 40 ug/mL each streptavidin-coated donor and nickel chelate acceptor AlphaScreen beads (final 10 ug/mL) was added in a 1 uL dispense for a final volume of 4 uL. Plates were incubated protected from the light for 30 min at room temperature. […]
% is set by controls: 0 for no effect and ±100 for the full control effect; potency is the fitted concentration of half-maximal effect.

| SMILES | activity change, negative = inhibition [%] | Potency |
| --- | --- | --- |
| COc1cc([C@@H]2c3cc4c(cc3[C@H](O)C3COC(=O)[C@@H]32)OCO4)cc(OC)c1OC (stereo not given in full) | 8.19 |  |
| CC[n+]1c(/C=C/C=C2/N(C)c3ccccc3C2(C)C)sc2ccccc21 |  | 25.1 µM (active) |
| C=C1C(=O)O[C@@H]2[C@H]3O[C@]3(C)CCC=C(C)CC[C@@H]12 | 16.7 |  |
| Nc1nc2c(cnn2CCc2ccccc2)c2nc(-c3ccco3)nn12 | 12.5 |  |
| Nc1nc2c(nc(Br)n2C2OC3COP(=O)(O)O[C@@H]3C2O)c(=O)[nH]1 (stereo not given in full) | 1.79 |  |
| CC(C)NC[C@H](O)COc1ccc(CC(N)=O)cc1 | -1.37 |  |
| O=C(OCCN1CCOCC1)C1(c2ccccc2)CCCCC1 | 8.2 |  |
| Brc1c(Br)c(Br)c2[nH]cnc2c1Br | -3.86 |  |
| COc1ccc(CCn2nnnc2C2(c3ccc(C)cc3)CC2)cc1 | 10.1 |  |
| CC(=O)/C(C)=N/O | -2.43 |  |
| CN(CC[C@@H](Oc1ccc(C(F)(F)F)cc1)c1ccccc1)CC(=O)O | -5.44 |  |
| COc1cc(C(O)C(=O)O)ccc1O (stereo not given) | -4.94 |  |
| COc1ccc(NC(=O)c2ccc(-c3ccc(-c4noc(C)n4)cc3C)cc2)cc1N1CCN(C)CC1 |  | 31.6 µM (active) |
| O=c1cc(-c2ccccc2)[nH]c2nc(Cl)ccc12 | 15.5 |  |
| CCCCOC(=O)NS(=O)(=O)c1sc(CC(C)C)cc1-c1ccc(Cn2c(CC)nc3c(C)cc(C)nc32)cc1 | -7.21 |  |
| CC(=O)O[C@H]1CC2(C)[C@@H](C[C@@H](O)[C@H]3[C@@]4(C)CC[C@@H](O)[C@@H](C)[C@@H]4CC[C@@]32C)C1=C(CCC=C(C)C)C(=O)O (stereo not given in full) | -2.31 |  |
| Nc1ncnc2c1ncn2C1CCCC1 | 4.02 |  |
| CCCC[C@@]1(C2CCCC2)Cc2cc(OCC(=O)O)c(Cl)c(Cl)c2C1=O | -5.01 |  |
| CCCn1c(=O)c2[nH]c(-c3ccc(S(=O)(=O)O)cc3)nc2n(CCC)c1=O | -0.916 |  |
| c1ccc(C(NCCNC(c2ccccc2)c2ccccc2)c2ccccc2)cc1 | 19.1 |  |

| SMILES | activity change, negative = inhibition [%] | Potency |
| --- | --- | --- |
| Cn1c(=O)c2c(nc(/C=C/c3cccc(Cl)c3)n2C)n(C)c1=O | 15.9 |  |
| CCCCCCCCCC[Si](C)(C)CCC(=O)NC(Cc1ccc(C)cc1)c1ccccc1 (stereo not given) | -1.6 |  |
| N=C(N)c1ccc(OCCCCCOc2ccc(C(=N)N)cc2)cc1 (tested in a mixture with another compound) | -6.67 |  |
| NCCC1CCCC(CCN)N1 (stereo not given) | -3.74 |  |
| CC(=O)[C@H]1CCC2C3CC=C4C[C@@H](OS(=O)(=O)O)CC[C@]4(C)C3CC[C@@]21C (stereo not given in full) | -6.71 |  |
| Nc1ccc(CCNc2ncnc3c2ncn3C2OC(CO)C(O)C2O)cc1 (stereo not given) | 0.869 |  |
| O=c1[nH]c2cc(Cl)ccc2c(O)c1-c1ccc(Oc2ccccc2)cc1 | -9.71 |  |
| Oc1cc(O)c2c(c1)O[C@H](c1ccc(O)c(O)c1)[C@@H](O)C2 | -4.68 |  |
| CCCn1c(=O)c(C)cn2nc(N)nc12 | -3.16 |  |
| CC1=C(C(=O)O)N2C(=O)[C@@H](NC(=O)C(N)C3=CCC=CC3)[C@H]2SC1 (stereo not given in full) | 0.384 |  |
| CC(O)C(O)[C@H]1CNc2nc(N)[nH]c(=O)c2N1 (stereo not given in full) | 0.532 |  |
| CC1C(=O)N(C)C(=O)c2nc[nH]c21 (stereo not given) | -9.22 |  |
| NC(Cc1cccc(-c2ccccc2CP(=O)(O)O)c1)C(=O)O (stereo not given) | 2.22 |  |
| O=C(O)/C=C/c1ccc(O)c(O)c1 | 7.13 |  |
| Cc1nc2n(c(=O)c1CCN1CCC(c3noc4cc(F)ccc34)CC1)CCCC2O (stereo not given) | -12.1 |  |
| Nc1ncnc2c1nc(Br)n2C1OC2COP(=O)(O)O[C@@H]2C1O (stereo not given in full) | -0.586 |  |
| C[C@](Cc1ccc(O)c(O)c1)(NN)C(=O)O | 16.8 |  |
| C/C(=C\c1ccc(C(=O)O)cc1)c1ccc2c(c1)C(C)(C)CCC2(C)C | 4.03 |  |
| CN[C@H](CC(=O)O)C(=O)O | 6.8 |  |
| CNCCNS(=O)(=O)c1cccc2cnccc12 | 0.29 |  |
